Measurements from PubChem BioAssay (Tox21).
Several values for one entry are separate records, joined by “and”; a condition that tells them apart may be missing. Equal values may be shown once. Inconclusive results are not listed. A call without a number means that no potency is given here. A number with no mark means an inactive call. Activity calls are given as the source filed them. Calls come from the whole dose curve.

Assay: p53 small molecule agonists, cell-based qHTS assay with human liver microsomes: qHTS cell viability counter screen (AID 1963579); note: nearly all actives have a fitted effect of over 45% in size
Details: p53RE-bla HCT-116 viability, ATP luminescence, 16 h, HLM; series mostly up to 66 µM
Description: National Center for Advancing Translational Sciences [NCATS]
Division of Preclinical Innovation [DPI]
U.S. Environmental Protection Agency [EPA]
National Institutes of Environmental Health Sciences [NIEHS]
National Toxicology Program [NTP]
U.S. Food and Drug Administration [FDA]
p53, a tumor suppressor protein, is activated following cellular insult, including DNA damage and other cellular stresses. The activation of p53 regulates cell fate by inducing DNA repair, cell cycle arrest, apoptosis, or cellular senescence. The activation of p53, therefore, is a good indicator of DNA damage and other cellular stresses. […] The activation of the reporter gene under culture conditions can be detected by fluorescence intensity. This cell line was used to screen the Tox21 10K compound library in the condition of presence of human liver microsomes and to identify agonists that activate the p53 signaling pathway after in vitro metabolic activation (Ooka et al., Archive of Toxicology 96:1975-1987, 2022).
Tox21 Assay Protocol Summary:
The p53RE-bla cells were dispensed at 4,000cells/3ul/well in 1536-well black-clear bottom plates. After the assay plates were incubated at 37 C, 5% CO2 incubator for 5 hours, 23 nL of compounds dissolved in DMSO, positive controls or DMSO only was transferred to the assay plate. Following compound addition, 3 uL of human liver microsomes (XenoTech, Kansas City, KS) at final concentration of 0.5 mg/mL and 1uL of B-Nicotinamide adenine dinucleotide 2'-phosphate (NADPH) at final concentration of 0.5 mg/mL were transferred to the assay plate. The plates were incubated at 37 C for 16 hours. 1 uL of LiveBLAzer detection mixture was added to each well and the plates were incubated at room temperature in the dark for 2 h. Fluorescence intensity at 460 and 530 nm emission and 405 nm excitation were measured by an Envision plate reader. For cell viability readout that measures cytotoxicity, 4 ul/well of CellTiter-Glo reagent was added into the assay plates using a Flying Reagent Dispenser. After 30 min incubation at room temperature, the luminescence intensity in the plates was measured using a ViewLux plate reader.
Potency is the fitted concentration of half-maximal effect.

Q: For NC(=O)c1ccc([N+](=O)[O-])cc1, which Potency is on record?
A: The Potency was “inactive”.

Q: With CCCCCCOC(=O)C(C)CC (stereo not given) as the compound, how does the Potency read?
A: Its Potency is “inactive”.

Q: With O=C(O)/C=C/c1cnc[nH]1 as the compound, how does the Potency read?
A: Its Potency is “inactive”.

Q: With O=C(c1ccccc1)c1ccccc1O as the compound, how does the Potency read?
A: Its Potency is “inactive”.

Q: For CC1(C)[C@H](C(=O)OCc2cccc(Oc3ccccc3)c2)[C@@H]1C=C(Cl)Cl, which Potency is on record?
A: The Potency was “inactive”.

Q: For CC(C)=CCC[C@H](C)CC=O, which Potency is on record?
A: Its Potency is “inactive”.

Q: With CC(C)=CCC/C(C)=C/C#N as the compound, how does the Potency read?
A: Its Potency is “inactive”.

Q: For CCCC(C)C(O)CC (stereo not given), which Potency is on record?
A: Its Potency is “inactive”.

Q: For CC(C)(c1ccc(O)cc1)c1ccc(O)cc1, which Potency is on record?
A: The Potency was “inactive”.

Q: With CCCCCCCCN(C)C as the compound, how does the Potency read?
A: The Potency was “inactive”.

Q: For CC1CCC(C(C)(C)S)C(=O)C1 (stereo not given), which Potency is on record?
A: Its Potency is “inactive”.

Q: Which Potency does the source give for CC(C)=CCCC(C)CC=O (stereo not given) here?
A: The Potency was “inactive”.

Q: For CCCC=O, which Potency is on record?
A: The Potency was “inactive”.

Q: With CCc1cnc(C(=O)O)c(C(=O)O)c1 as the compound, how does the Potency read?
A: Its Potency is “inactive”.

Q: For C[C@@H]1CC(=O)NN=C1c1ccc(NN=C(C#N)C#N)cc1, which Potency is on record?
A: Its Potency is “inactive”.

Q: For CC(c1cc2ccccc2s1)N(O)C(N)=O (stereo not given), which Potency is on record?
A: The Potency was “inactive”.

Q: Which Potency does the source give for CC(=O)Nc1c(I)cc(I)c(C(=O)O)c1I here?
A: The Potency was “inactive”.

Q: For Oc1ccc2cc(SSc3ccc4cc(O)ccc4c3)ccc2c1, which Potency is on record?
A: The Potency was “inactive”.

Q: Which Potency does the source give for COc1cc(C=O)ccc1OC(=O)C(C)C here?
A: Its Potency is “inactive”.

Q: Which Potency does the source give for NCCOCCN here?
A: The Potency was “inactive”.

Q: For O=C1NCCN1CCO, which Potency is on record?
A: Its Potency is “inactive”.

Q: With CN(C)c1ccc(C(=C2C=CC(=[N+](C)C)C=C2)c2ccc(N(C)C)cc2)cc1 as the compound, how does the Potency read?
A: The Potency was 32.2 µM (active) and 40.8 µM (active).

Q: With O=[N+]([O-])c1ccc(CCO)cc1 as the compound, how does the Potency read?
A: Its Potency is “inactive”.

Q: With CCOC=C(C(=O)OCC)C(=O)OCC as the compound, how does the Potency read?
A: Its Potency is “inactive”.

Q: With NC[C@H](O)c1ccc(O)c(O)c1 as the compound, how does the Potency read?
A: The Potency was “inactive”.

Q: Which Potency does the source give for Cc1ccc(N)cc1[N+](=O)[O-] here?
A: The Potency was “inactive”.

Q: Which Potency does the source give for CCCCC(CC)COCCC#N (stereo not given) here?
A: The Potency was “inactive”.

Q: For CCCC1O[C@@H]2C[C@H]3[C@@H]4CCC5=CC(=O)C=C[C@]5(C)[C@H]4[C@@H](O)C[C@]3(C)[C@]2(C(=O)CO)O1 (stereo not given in full), which Potency is on record?
A: The Potency was “inactive”.

Q: With NC(=O)CCCCC(N)=O as the compound, how does the Potency read?
A: The Potency was “inactive”.

Q: With O=S(=O)(O)c1ccc(N=Nc2c(O)ccc3cc(S(=O)(=O)O)ccc23)cc1 as the compound, how does the Potency read?
A: Its Potency is “inactive”.

Q: With O=C1CC[C@H](C(=O)N2CCCCC2)N1 as the compound, how does the Potency read?
A: The Potency was “inactive”.

Q: With Clc1ccccc1-c1nc(-c2ccncc2)no1 as the compound, how does the Potency read?
A: The Potency was “inactive”.

Q: Which Potency does the source give for O=C(O)C[C@H](NC(=O)OCc1ccccc1)C(=O)O here?
A: Its Potency is “inactive”.

Q: For CC(=O)/C=C/C1C(C)=CCC(C)C1(C)C (stereo not given), which Potency is on record?
A: The Potency was “inactive”.

Q: With Cn1c(=O)c2[nH]c(Br)nc2n(C)c1=O as the compound, how does the Potency read?
A: The Potency was “inactive”.

Q: With C=CCCCCCCCCCCC as the compound, how does the activity change, negative = cytotoxicity read?
A: The activity change, negative = cytotoxicity was 1.8% [at 5.99 µM].

Q: For CC(C)Nc1ccccc1, which Potency is on record?
A: The Potency was “inactive”.

Q: With CCOC(=O)n1ccn(C)c1=S as the compound, how does the Potency read?
A: Its Potency is “inactive”.

Q: For OCCC(F)(F)C(F)(F)C(F)(F)C(F)(F)C(F)(F)C(F)(F)F, which Potency is on record?
A: The Potency was “inactive”.

Q: With O=C1c2cccc(O)c2C(=O)c2c(O)cccc21 as the compound, how does the Potency read?
A: The Potency was “inactive”.
